Measurements taken from PubChem BioAssay AID2685 (National Center for Advancing Translational Sciences (NCATS), 2010).
Hit rate of the full screen: of about 320,000 compounds, about 2,100 (0.66%) were called active. Another 53% or so got no clear call; they are omitted. Calls come from the whole dose curve; as a rule, active = well fitted inhibition curve with a large enough effect in the signal ratio, with a control signal flat (not every such curve was filed as active); inconclusive = small, poorly fitted or top-dose-only effect, or effect the other way, or a change in a side signal; inactive = flat fitted curve, though single readings scatter; the % refers to the signal ratio. What follows is part of a selection rich in actives, with near analogues and random picks from the rest.

test: qHTS Assay for Lipid Storage Modulators in Drosophila S3 Cells; conditions: BODIPY lipid droplet fluorescence, 18-24 h, cells fed with added oleic acid; cell number change: measured here: cell count max response; series mostly up to 46.1 µM; lipid storage change, negative = inhibition: at the top concentration;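 for cell number change: cells counted by Cell Tracker Red CMTPX staining in the red channel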; for lipid storage change, negative = inhibition: % is set by controls: 0 for no effect and ±100 for the full control effect
Method in brief: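 Drosophila S3 cells loaded with oleic acid (400 uM, as added) and compounds at several concentrations; lipid droplets imaged by 488-nm laser-scanning cytometry, 500–530 nm intensity and object ratio to cell channel. Percent activity normalized to 20 uM Triacsin C.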
Potency is the fitted concentration of half-maximal effect.

Which “lipid storage change, negative = inhibition” value does the source give for `CN=C1S/C(=C\c2ccc(O)c(Br)c2)C(=O)N1C` here?
The value was -10.7% (inactive).

And the cell number change?
Its cell number change is -7.22%.

Which results are given for `COc1ccc(CNC(=O)CSc2nccn(-c3ccc(F)c(F)c3)c2=O)cc1`?
cell number change: 17.2%; lipid storage change, negative = inhibition: -25.5% [at 0.0737 µM] (inactive)

For `O=C(COC(=O)c1cc(-c2ccccc2)nc2ccccc12)Nc1ccc2c(c1)OCO2`, which “lipid storage change, negative = inhibition” value is on record?
The value was 17.7% (inactive).

What about the cell number change of the same compound?
Its cell number change is 2.4%.

What does the source list for `CCCCn1nnc(NC(=O)c2sc3cc(Cl)ccc3c2Cl)n1`?
lipid storage change, negative = inhibition: 14.6% (inactive); cell number change: -11.4%

What does the source list for `C=CCC1(N(C(C)=O)c2ccccc2C)CCCCC1`?
outcome: inactive; cell number change: -21.1%

What does the source list for `CCc1ccc(CN2CCCC(CCC(=O)N3CCN(c4ccccn4)CC3)C2)o1` (configuration not stated)?
outcome: inactive; cell number change: 5.55%

With `CN(C)S(=O)(=O)c1ccc(NC(=O)c2ccc([N+](=O)[O-])cc2)cc1` as the compound, how does the “lipid storage change, negative = inhibition” value read?
Its value is -4.71% (inactive).

And the cell number change?
The cell number change was -1.07%.

For `COc1ccc(-c2cc(C)no2)cc1S(=O)(=O)N(C)c1ccc(C)cc1`, which “outcome” value is on record?
The value was “inactive”.

What about the cell number change of the same compound?
The cell number change was -26.4%.

What does the source list for `CCCCNC(=O)CC1NCCNC1=O` (configuration not stated)?
lipid storage change, negative = inhibition: -8.27% (inactive); cell number change: -9.85%

Which results are given for `Cc1ccc(/C=C/S(=O)(=O)NCC(=O)OCC(=O)N2CC(=O)Nc3ccccc32)cc1`?
lipid storage change, negative = inhibition: -12.9% (inactive); cell number change: 5.37%

With `CCc1cc(C(=O)N2CCN(S(=O)(=O)c3ccc(Cl)cc3)CC2)sc1C` as the compound, how does the Potency read?
The Potency was 11.6 µM (active).

And the cell number change?
Its cell number change is 6.97%.

With `COc1ccc2[nH]cc(CCNC(=O)COc3cc(C)cc4oc(=O)cc(C)c34)c2c1` as the compound, how does the “lipid storage change, negative = inhibition” value read?
The value was -23.1% (inactive).

And the cell number change?
The cell number change was -0.087%.

With `O=C(CN1C(=O)CCC1=O)Nc1cccc(NC(=O)CN2C(=O)CCC2=O)c1` as the compound, how does the “outcome” value read?
The value was “inactive”.

And the cell number change?
The cell number change was -5.66%.

Which results are given for `O=C(CSc1nnc(-c2ccccc2F)o1)N1CCCC1`?
Potency: 23.1 µM (active); cell number change: 22.6%

Which results are given for `CCc1cc2c(-c3ccccc3)cc(=O)oc2cc1OC(C)C(=O)NCC1CCC(C(=O)O)CC1` (configuration not stated)?
outcome: inactive; cell number change: 17.8%

For `CN1CCN(S(=O)(=O)c2cccc(C(=O)Nc3ccccc3N3CCCC3)c2)CC1`, which “lipid storage change, negative = inhibition” value is on record?
Its value is -27.5% (inactive).

What about the cell number change of the same compound?
Its cell number change is 9.72%.

For `O=C(Nc1ccccn1)c1onc2c1CCCC2`, which “lipid storage change, negative = inhibition” value is on record?
Its value is 0.434% (inactive).

For `COC(=O)c1sccc1NC(=O)COc1ccc(F)cc1Cl`, which “lipid storage change, negative = inhibition” value is on record?
The value was 16.3% (inactive).

And the cell number change?
Its cell number change is 0.149%.

For `Oc1[nH]c2ccccc2c1N=Nc1ncnc2c1oc1ccccc12`, which “lipid storage change, negative = inhibition” value is on record?
The value was -11.9% (inactive).

And the cell number change?
The cell number change was 8.73%.

For `CCOc1ccc(-c2ccc(NS(=O)(=O)c3ccc([N+](=O)[O-])cc3)cc2)nn1`, which “outcome” value is on record?
Its value is “inactive”.

What about the cell number change of the same compound?
The cell number change was 0.33%.

Which “lipid storage change, negative = inhibition” value does the source give for `Cc1ncoc1C(=O)NCc1ccccc1Cl` here?
Its value is -6.9% (inactive).

What about the cell number change of the same compound?
Its cell number change is -13.1%.

Which “lipid storage change, negative = inhibition” value does the source give for `COc1ccc(/C=C2/Sc3ccc(C(=O)N4CCc5ccccc5C4)cc3NC2=O)cc1` here?
Its value is 13.9% (inactive).

And the cell number change?
The cell number change was 0.0626%.

What does the source list for `CCC(C)(C)n1nnnc1C(c1ccc(N(C)C)cc1)N1CCN(C2CCCCC2)CC1` (configuration not stated)?
outcome: inactive; cell number change: 1.78%

For `Cc1ccnc2nc(C(=O)Nc3nc(-c4ccccn4)cs3)nn12`, which Potency is on record?
The Potency was 1.64 µM (active).

What about the cell number change of the same compound?
Its cell number change is -16%.

With `Cc1coc(=N)n1CC(=O)c1ccc(Cl)cc1` as the compound, how does the “outcome” value read?
The value was “inactive”.

What about the cell number change of the same compound?
The cell number change was 10.4%.

Which results are given for `O=C(N/N=C/c1ccccc1Cl)c1cccc(F)c1`?
lipid storage change, negative = inhibition: 13.9% (inactive); cell number change: 0.333%

What does the source list for `CC(C)CC(NC(=O)c1ccccc1NC(=O)c1ccccc1)C(=O)O` (configuration not stated)?
lipid storage change, negative = inhibition: 0.37% (inactive); cell number change: -8.71%

What does the source list for `C=CCSc1nc(O)c(CC)c(=O)n1C(C)CC` (configuration not stated)?
lipid storage change, negative = inhibition: 2.71% (inactive); cell number change: -4.8%

Which lipid storage change, negative = inhibition does the source give for `COc1ccc(NS(=O)(=O)c2ccc(C)c(C(=O)N(C)Cc3ccc(OC)cc3OC)c2)cc1` here?
Its lipid storage change, negative = inhibition is -11.3% [at 0.0737 µM] (inactive).

Which results are given for `COC(=O)c1ccc(NC(=O)c2ccc(NS(=O)(=O)c3cccc4cccnc34)cc2)cc1`?
lipid storage change, negative = inhibition: 4.09% (inactive); cell number change: -0.185%

With `COc1ccc(N2CCN(C(=O)CSc3nnc4c5cc(C)ccc5n(C)c4n3)CC2)cc1` as the compound, how does the “lipid storage change, negative = inhibition” value read?
Its value is -3.64% (inactive).

What about the cell number change of the same compound?
Its cell number change is 15.5%.

Which Potency does the source give for `CCN(CC)c1ccc(/C=N/NC(=S)NCc2ccccc2)c(O)c1` here?
The Potency was 11.6 µM (active).

What about the cell number change of the same compound?
The cell number change was -19.6%.

For `CN(C)CCCN(C(=O)COc1ccccc1)c1nc2ccc(F)cc2s1`, which “lipid storage change, negative = inhibition” value is on record?
The value was -6.61% (inactive).

And the cell number change?
The cell number change was -15.9%.

For `CN=C(Nc1ccc(C(=O)OC)s1)c1ccccc1`, which “outcome” value is on record?
Its value is “inactive”.

Which Potency does the source give for `CCOCC(=O)N1CCCC(C(=O)OCC)C1` (configuration not stated) here?
The Potency was 18.4 µM (active).

And the cell number change?
Its cell number change is -14.8%.

Which results are given for `CN(Cc1ccccc1)CC(O)COc1ccc(CNCCOc2cccnc2)cc1` (configuration not stated)?
lipid storage change, negative = inhibition: 9.6% (inactive); cell number change: 3.58%

What does the source list for `COc1cc2c(C(=O)N(C)c3ccc(F)cc3)cn(C)c(=O)c2cc1OC`?
lipid storage change, negative = inhibition: 19.8% (inactive); cell number change: -28.8%

Which results are given for `COc1ccccc1CNC(=O)C(C)n1nc(C)c2c(C)n(-c3ccccc3)nc2c1=O` (configuration not stated)?
Potency: 5.8 µM (active); cell number change: -4.13%

Which results are given for `CCCCc1c(O)nc(SCC(=O)c2ccccc2)n(-c2ccccc2OC)c1=O`?
outcome: inactive; cell number change: 11.3%

What does the source list for `O=C(O)c1cccc(Nc2c([N+](=O)[O-])c(=O)oc3ccccc23)c1`?
lipid storage change, negative = inhibition: 8.97% (inactive); cell number change: 3.37%

Which “lipid storage change, negative = inhibition” value does the source give for `CCCn1c(=N)c(C(=O)NC2CCCC2)cc2c(=O)n3cccc(C)c3nc21` here?
The value was -0.957% (inactive).

And the cell number change?
The cell number change was -9.76%.

For `O=C1CN(CC(=O)N2CCOCC2)c2ccccc2O1`, which “outcome” value is on record?
Its value is “inactive”.

For `O=C(NC(=S)Nc1ccc(S(=O)(=O)Nc2nccs2)cc1)c1ccccc1F`, which “lipid storage change, negative = inhibition” value is on record?
Its value is 0.875% (inactive).

And the cell number change?
The cell number change was 13%.

Which Potency does the source give for `CN1C/C(=C\c2ccc(N3CCOCC3)cc2)C(=O)/C(=C/c2ccc(N3CCOCC3)cc2)C1` here?
Its Potency is 7.31 µM (active).

What about the cell number change of the same compound?
The cell number change was -12.7%.

What does the source list for `CC(CSc1nnnn1-c1ccccc1)Cn1c(N2CCN(C)CC2)nc2c1c(=O)[nH]c(=O)n2C` (configuration not stated)?
lipid storage change, negative = inhibition: 4.96% (inactive); cell number change: -4.1%

For `COc1ccc(C(=O)N2CCCCC2)cc1S(=O)(=O)Nc1cccc(C(=O)O)c1`, which “outcome” value is on record?
Its value is “inactive”.

And the cell number change?
Its cell number change is 0.28%.

Which Potency does the source give for `O=C(Cc1ccccc1F)Nc1ccc(S(=O)(=O)Nc2ncccn2)cc1` here?
Its Potency is 0.146 µM (active).

And the cell number change?
The cell number change was 16.8%.

Which “outcome” value does the source give for `COc1ccc(/C=N/NC(=O)CCn2nc(C)cc2C)cc1` here?
Its value is “inactive”.

What about the cell number change of the same compound?
The cell number change was 9.01%.

With `COC(=O)CCCC1=CC2=CC(=O)C(C)(OC(=O)c3cccs3)C(=O)C2=CN1c1ccc(OC)cc1` (configuration not stated) as the compound, how does the “lipid storage change, negative = inhibition” value read?
Its value is 5.26% (inactive).

What does the source list for `O=C(CCCn1c(=O)c2sccc2n(CC(=O)NCC2CCCO2)c1=O)NCc1ccco1` (configuration not stated)?
lipid storage change, negative = inhibition: 8.98% (inactive); cell number change: 3.33%

What does the source list for `CCN(CC)C(=O)CSc1nc(N)c(C#N)c(-c2cccs2)c1C#N`?
lipid storage change, negative = inhibition: -6.5% (inactive); cell number change: -4.19%

Which Potency does the source give for `Cc1ccc2c(c1)C1CN(C)CCC1N2S(=O)(=O)c1cccc(F)c1` (configuration not stated) here?
The Potency was 14.6 µM (active).

What about the cell number change of the same compound?
Its cell number change is -8.15%.

For `COc1cc(C(C(=O)NC(C)(C)C)N(C(=O)CNC(=O)c2cccs2)c2ccc(C(C)C)cc2)cc(OC)c1OC` (configuration not stated), which “outcome” value is on record?
Its value is “inactive”.

And the cell number change?
The cell number change was 12.2%.

For `CCc1nn(C(CC)C(=O)NCc2cccc(OC)c2OC)c(=O)c2cc3occc3n12` (configuration not stated), which Potency is on record?
Its Potency is 10.3 µM (active).

What about the cell number change of the same compound?
Its cell number change is -13.5%.

For `COc1ccc(CCNC(=O)c2ccc3c(c2)NC(=O)C(CSCc2cc(C)ccc2C)N3)cc1OC` (configuration not stated), which Potency is on record?
The Potency was 23.1 µM (active).

And the cell number change?
The cell number change was 3.36%.

What does the source list for `COc1ccc(N2CCN(C(=O)CN3C(=O)NC(C)(C4CC4)C3=O)CC2)cc1` (configuration not stated)?
lipid storage change, negative = inhibition: 8.91% (inactive); cell number change: -22.3%

What does the source list for `CCOC(=O)c1n[nH]c(=O)c2ccccc12`?
lipid storage change, negative = inhibition: 6.78% (inactive); cell number change: -14.5%

For `CCCN(C(=O)C1=COCCO1)c1c(N)n(Cc2ccccc2)c(=O)[nH]c1=O`, which cell number change is on record?
The cell number change was -8.42%.

What about the lipid storage change, negative = inhibition of the same compound?
The lipid storage change, negative = inhibition was 5.43% [at 0.0737 µM] (inactive).

Which results are given for `COc1ccc(CC(=O)Nc2cccc(S(=O)(=O)N3CCOCC3)c2)cc1OC`?
Potency: 23.1 µM (active); cell number change: -21.4%

Which results are given for `CCOC(=O)C1CCCN(C(=O)c2ccc3nc(-c4ccc(OC)c(OC)c4)c(-c4ccc(OC)c(OC)c4)nc3c2)C1` (configuration not stated)?
Potency: 4.11 µM (active); cell number change: -26.9%

With `CCc1ccc(NC2=CC(=O)CC(C)(C)C2)cc1` as the compound, how does the Potency read?
The Potency was 16.4 µM (active).

What about the cell number change of the same compound?
Its cell number change is -10.8%.
